Results: PubChem BioAssay (NCI)
Compounds without any hit were thinned out: in the full panel of roughly 79,000, 15% have a hit. No stated cut-off is given here; in the data, active means growth inhibition above about 70%; inactive means the rest.

Tests used:
[1] = NCI Yeast Anticancer Drug Screen. Data for the rad50 strain (AID 155);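 further: 0% = growth of vehicle-only cultures of the same strain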; details: S. cerevisiae rad50 strain growth inhibition; at 50.0 µM; stronger effect = higher value
In short: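 Inhibition values express reduced yeast growth in compound-treated cultures relative to vehicle-treated controls.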

[2] = NCI Yeast Anticancer Drug Screen. Data for the mec2-1 strain (AID 157); details: S. cerevisiae mec2-1 strain, at 50.0 µM, stronger effect = higher value
In short: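 Strain: mec2-1 (DNA repair/cell cycle alteration). Compound exposure, then growth measured; inhibition expressed relative to vehicle.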

[3] = NCI Yeast Anticancer Drug Screen. Data for the sgs1 mgt1 strain (AID 161);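 further: 0% = growth of cultures given vehicle only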; details: S. cerevisiae sgs1 mgt1 strain, at 50.0 µM, stronger effect = higher value
In short: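 Read-out: growth inhibition vs vehicle controls. Cells: mutant yeast strain deficient in DNA damage repair.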

[4] = NCI Yeast Anticancer Drug Screen. Data for the cln2 rad14 strain (AID 165);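 further: 0% = growth equal to vehicle treated cultures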; details: S. cerevisiae cln2 rad14 strain, at 50.0 µM, stronger effect = higher value
In short: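 Compounds are applied to the cln2 rad14 yeast strain, and growth is then compared with that of vehicle-treated cultures to give inhibition.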

[5] = NCI Yeast Anticancer Drug Screen. Data for the bub3 strain (AID 167); details: S. cerevisiae bub3 mutant strain, at 50.0 µM, stronger effect = higher value
In short: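 Steps: expose the mutant yeast strain to compound; grow alongside vehicle-treated cultures; measure growth; express inhibition against the vehicle cultures.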

[6] = NCI Yeast Anticancer Drug Screen. Data for the mlh1 rad18 strain (AID 175); details: S. cerevisiae mlh1 rad18 strain growth inhibition; at 50.0 µM; stronger effect = higher value
In short: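 Read-out is yeast growth inhibition, calculated against vehicle-only controls. The compound was applied to a strain engineered with DNA damage repair alterations.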

Measured: growth inhibition

Cc1nc(Nc2ccc(Cl)c(Cl)c2)sc1C(/C=C/c1ccc2c(c1)OCO2)=N/Nc1ccc([N+](=O)[O-])cc1[N+](=O)[O-]
inactive: [1] -21.2% | [2] -14.3% | [3] 3.75% | [4] 3.45% | [5] -9.55% | [6] 2.45%

C[N+](C)(C)CC(=O)N/N=C(/C=C/c1ccccc1)CC1OC(=O)c2ccccc21 (stereo not given)
inactive: [1] -9.65% | [2] -11.4% | [3] -3.5% | [4] 16.2% | [5] -7.5% | [6] 3.9%

CN(C)C(=O)C1OC1(C)c1ccccc1 (stereo not given)
inactive: [1] -7.75% | [2] -5.25% | [3] -3.35% | [4] -20.9% | [5] -1.3% | [6] -7.95%

COc1ccc2c(c1)OC(C)(C)c1c-2n(C)c2c(F)cccc2c1=O
inactive: [1] 14.8% | [2] 8.7% | [3] 16.1% | [4] 14.2% | [5] 5.35% | [6] 29.8%

O=C(Cc1ccccc1)NN1C(=O)C(Cl)C1c1cc(Br)ccc1O (stereo not given)
inactive: [1] 21% | [2] 30.1% | [3] 29.6% | [4] -20.6% | [5] 25.2% | [6] 15.6%

CC(=O)c1cccc(NC(=O)Nc2ccc(Nc3ccccc3)cc2)c1
inactive: [1] 3.8% | [2] 6.5% | [3] 5.6% | [4] 2.6% | [5] 21.8% | [6] -0.8%

c1ccc(C(=C2CCCCCCCCCCCCC2)c2ccccc2)cc1
inactive: [1] -25.2% | [2] 2.9% | [3] -2.9% | [4] -2% | [5] 25% | [6] -24%

Cc1ncc([N+](=O)[O-])n1CCNC(=O)CCCn1cnc([N+](=O)[O-])n1
inactive: [1] -17.8% | [2] -34% | [3] -15.8% | [4] -17.4% | [5] -27.9% | [6] -38.9%

Cc1cc(C)cc([N+](=O)[O-])c1
inactive: [1] 8.5% | [2] -19% | [3] 1.3% | [4] 20.1% | [5] 4.65% | [6] -26.3%

Cc1ccc(S(=O)(=O)Oc2c(Cl)cc(Cl)cc2Cl)cc1
inactive: [1] -2.4% | [2] 9.35% | [3] 26.4% | [4] -19.1% | [5] 24.8% | [6] 29.8%

CCOC(=O)CCC1(CCC(=O)OCC)CCCCCCCCC(CCC(=O)OCC)(CCC(=O)OCC)C(=O)C1=O
inactive: [1] 12.9% | [2] 12.3% | [3] -14.7% | [4] 38% | [5] -4.7% | [6] -1.3%

C=CC[N+](C)(CC=C)CC[N+](C)(CC=C)CC=C
inactive: [1] -15% | [2] 1.35% | [3] -14.9% | [4] -43.5% | [5] 1.6% | [6] -18.4%

C1CSC[C@H]2COC[C@@H](CSCCS1)S2
inactive: [1] -0.5% | [2] 4.25% | [3] -2.55% | [4] 18.9% | [5] 9.05% | [6] -7.9%

C/C(=N\[N+](C)(C)C)c1ccc2ccccc2c1
inactive: [1] 9.65% | [2] -2.45% | [3] -1.6% | [4] 5.5% | [5] -6% | [6] -9.6%

NC(CO)C(O)c1ccc([N+](=O)[O-])cc1 (stereo not given)
inactive: [1] -14.6% | [2] -33.2% | [3] -3.3% | [4] -7.25% | [5] -12.2% | [6] -13.7%

CCCCCCCCCCCCCCCCCCCl
inactive: [1] 4.9% | [2] 6.6% | [3] 0.05% | [4] -31.1% | [5] 5.7% | [6] 28.4%

CCCCS(=O)(=O)N1CCCC1
inactive: [1] 4.15% | [2] -10.3% | [3] 1.9% | [4] -28.2% | [5] -5% | [6] -5.85%

CCOC(=O)c1ccc([N+](=O)[O-])cc1
inactive: [1] -9.55% | [2] -12% | [3] -17.4% | [4] -29.2% | [5] -18.6% | [6] 21.1%

Fc1cccc(C(Nc2nncs2)Nc2nncs2)c1
inactive: [1] 14.1% | [2] -0.1% | [3] -1.7% | [4] -11.6% | [5] -3.8% | [6] -4.35%

CCCCC1(CN(C)C)C(=O)N(C)C(=O)N(C2CCCCC2)C1=O (stereo not given)
inactive: [1] 9.15% | [2] 10.2% | [3] 1.4% | [4] 21.9% | [5] -4.2% | [6] 9.6%
